The test system of this test is LXRb:RXRa (NR concentration 270 nM, RXRa partner concentration 90 nM). Description: PBM binding z-score (relative to random genomic background probes); higher = stronger binding; sequences stand for … in GC…GCGATTGACAGCGTAGAATGAAGG
How it is done:
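Protein-binding microarray (Agilent 4x180K custom design, double-stranded 60-nt probes: 5' GC cap, 34-nt variable region, 24-nt constant primer region; full probe sequence given). Purified or IVT nuclear receptor:RXRα heterodimers (3:1 NR:RXRα, mostly 270:90 nM) or homodimers were incubated for 1 h in PBS with 2% milk and no ligand, then detected with Alexa488 antibodies. Fluorescence from o1-orientation probes (~5 replicates averaged) was converted to z-scores against 500 random hg19 background probes. Variable regions are seed direct-repeat (DR0–DR5) sites, all their single-nucleotide variants and half-site ablations.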
Turning to CCTACTGGGCCAAAAAGGTCATTGATGCCGATAA, the PBM binding z-score turned out to be 3.74. CCTACGGGGCCACGAAAGGTCATTGATTCAGTGA returned a PBM binding z-score of 5.02. For TAGCCTAGGTCATGGGCCAGTGTACCACGCGAAC the value was 2.46; for ATCGAAAGGTCCACGAGGTGAGTATACACCGTTT, -0.0349.

In turn, TGAATGAGGTTAAATATCAGGGAACGTGGCGTCG displayed a PBM binding z-score of 1.79. TCTAGTTGGTCACGGAGGACACACACGACGGGTA: the PBM binding z-score is 0.424. With AATACAGGGTAACTAGGCCAGAGTAGGTACGAAT the figure was 0.0448. For CCTAGTGGGCCAAGGTCATTGATCAGTCAAAGCA the value was 2.79; for GCTAGTTGGTCAGTAAAAGGTGACACACCGGTCG, 0.263; for TAGCCTAGGGCATTCAGGGGCCAGTATAGAAAGC, -0.231.

Regarding CGTCCAAGGTCATATGAGGTCAGTGAAGACAGAT, the PBM binding z-score is 6.58. AGAACGAGGTCACGCTGAGTTGATAGCAGAGTAG came in with a PBM binding z-score of 5.24. CGAACAAGGTCATCCAGGACAGTGAATACATTGA: the PBM binding z-score turned out to be 4.67. With CTATGTAGGTTAAGGGAGTCATTCAGTTTGAAAG the figure was 0.642; with ATCGAAAGGTCGAAGGTGCGTATACCCACCCGAA, 2.33. In turn, CCGACTGGGGCAAGGTCACCATAACGCACAGCCA gave a PBM binding z-score of 2.81. Turning to CCGAGAAGGTTACGAGGGGGCATTCAGTGCGAAT, the PBM binding z-score came out at 7.2.

As to CGAACTAGGTCAAAGGACATTGAAAGGCGACGTA, the PBM binding z-score was found to be 2.06. In turn, GCTGCTAGGTCAACTGATGGTCACCTAAAGCTCG returned a PBM binding z-score of 2.31. For CCTACTGGGCCAAAAAGTTCATTGATGCCGATAA the value was 1.09; for CGTTCAAGGTCAAAGGTCAGTGAAGAGATGACGG, 6.76; for TTACCAAGGTGAAAGGTCGTTGCTGCACGCCTTG, 2.89.

TGTCAAAGTTCAAAGGTGACGTAAGTATCCACAC displayed a PBM binding z-score of 5.06. For CCAACTAGGTCAAAGGACAGTGAAAGGCGACGTA the value was 1.91; for CGAACGAGGTCATCCAGGACAGTGAATACATTGA, 5.42. For the sequence CGAACTAGGTCAAGGCCAGTGAATCTCCGCACGC, the PBM binding z-score was determined as 1.44. TCTAGTTGGTCACGGAGGTCACAAACGACGGGTA gave a PBM binding z-score of 3.15.

Sequence CCTAGTTGGTCAAGGTCACACCCGCTATAGGTAC displayed a PBM binding z-score of 3.5. With TACCCTAGGTCATTCAGGGGCCAGTATAGAAAGC the figure was 4.5; with CGTCAAAGTTCAACTGAGGTAACGTAAAGCACGC, 4.09; with CCTACTGGGCCTAAGGTCATTGATTCCAATGCTC, 3.36.

As to CCTACTGGGCCAAAGGTGATTGATTCCAATGCTC, the PBM binding z-score came to 0.206.

The sequence ATCGAAAGGTCGACCAGGTGAGTATACACCGTTT gave a PBM binding z-score of 3.1.

As for CGTACAAGGTCAAAGGTCAGTGAAGAGATGACGG, the PBM binding z-score turned out to be 6.66. For CGAACTAGGTCATCCAGGTCAGTGAATACATTGA the value was 2.98; for CCAACTGGGCCAAAAAGGTCATTGATGCCGATAA, 4.36; for GCTGCTAGGTCAACTGATGGTCAACTAAAGCTCG, 2.47. TGTATGAGGTTAAAGATCAGGGAACGTGGCGTCG returned a PBM binding z-score of 2.16. With TAGCCTAGGTCATGCGGGACAGTATAGTGTCGGC the figure was 1.88; with CATACAGGGTCGGCTAGGCCAGAGTAGGGACGGC, -0.242.

Source of the values: the supplement of paper PMC6555819.
